Data reported in PubChem BioAssay (NCATS).
Results filed as inconclusive are left out. Where a call stands in place of a potency, no number is given. The source made the active and inactive calls. Calls come from the whole dose curve.

assay: S16 Schwann cell PMP22 intronic element beta-lactamase assay (AID 624044); settings: S16 rat Schwann cells, PMP22 element beta-lactamase FRET, 24 h; series mostly up to 38.3 µM; note: nearly all actives have a fitted effect of over 15% in size
Procedure, shortened: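 Beta-lactamase reporter under a PMP22 intronic regulatory element in stable S16 rat Schwann cells; 24 h compound exposure. 460 nm blue signal normalized between DMSO (0%) and potassium clavulanate, with 535 nm FRET tracking viability; curves classed by r2 and response.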
Potency is the fitted concentration of half-maximal effect.

Compound | Potency
O=C(CCNNC(=O)c1ccncc1)NCc1ccccc1 | inactive
NS(=O)(=O)c1cc2c(cc1Cl)NC(C1CC3C=CC1C3)NS2(=O)=O (centres undefined) | inactive
CN/C(=C\[N+](=O)[O-])NCCSCc1ccc(CN(C)C)o1 | inactive
CNCCC(Oc1ccccc1OC)c1ccccc1 (centres undefined) | inactive
Cc1nc2ccccn2c(=O)c1CCN1CCC(C(=O)c2ccc(F)cc2)CC1 | inactive
C[n+]1cc2c3c(ccc2c2ccc4cc5c(cc4c21)OCO5)OCO3 | 15.8 µM (active)
CCN(CC)CCOCCOC(=O)C1(c2ccccc2)CCCC1 | inactive
CCCN1C[C@H](CSC)C[C@@H]2c3cccc4[nH]cc(c34)C[C@H]21 | inactive
Cc1cc(C)c(/C=C2\C(=O)Nc3ccccc32)[nH]1 | inactive
